From PubChem
T cruzi growth-1 – blocks T. cruzi growth in NIH3T3 culture; T. cruzi beta-gal in NIH3T3, GalScreen luminescence, 90 h; inhibition, % at 8.34 µM; actives 5.9% (n = 77,000); AID 624255;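 active = mean inhibition above about 93%, with at least 55% of replicates each passing it, limit read from the data, passing the limit was not always enough; inconclusive = only one of those two conditions holds; inactive = neither condition holds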
C diff growth – C. difficile growth inhibition; Clostridium difficile clinical isolate growth, OD600, 24 h; stronger effect = lower value; growth activity, negative = inhibition, % at 16 µg/mL (by protocol); actives 0.25% (n = 86,000); AID 1259249;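 active = mean growth activity at or below -80% and every replicate also at or below -80%; inconclusive = mean at or below -80% but some replicate above -80%; inactive = mean growth activity above -80%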;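 note: 0% = DMSO wells and -100% = levofloxacin 16 µg/mL wells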
Pf Dd2 growth – inhibitors of Plasmodium falciparum Dd2 growth. P. falciparum Dd2 growth, SYBR Green, 72 h; stronger effect = lower value. activity change, % at 10 µM. actives 2.3% (n = 94,000); in the data active = activity change below about -80%; inconclusive = no clear call, values can overlap the other calls
T cruzi growth-2 – Trypanosoma cruzi proliferation inhibition; shares compounds with T cruzi growth-1; T. cruzi beta-gal in NIH3T3, GalScreen luminescence, 90 h; inhibition, % at 8.35 µM; actives 72% (n = 5,600); AID 651739;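 active = mean replicate inhibition above about 95% and at least 55% of replicates individually reaching it, limit read from the data; inconclusive = only one of the two criteria is met; inactive = neither criterion is met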
T cruzi growth-3 – blocks T. cruzi growth in NIH3T3 host cells | shares compounds with T cruzi growth-1 | T. cruzi beta-gal in NIH3T3, GalScreen luminescence, 90 h | inhibition, % at 2.09 µM | actives 21% (n = 5,600);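 active = mean inhibition above about 95%, with at least 55% of replicates also reaching it, limit read from the data; inconclusive = meets just one of the two conditions; inactive = meets neither condition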;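 note: plate controls were neutral control median for no effect and positive control median for full effect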
NIH3T3 tox – NIH/3T3 (mouse) viability loss; shares compounds with T cruzi growth-1; NIH/3T3 viability, CellTiter-Glo ATP luminescence, 90 h; cytotoxicity (signal decrease), % at 8.35 µM; actives 14% (n = 5,600); AID 651742;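 active = mean signal decrease across replicates above about 35% based on untreated-well scatter, with enough replicates individually passing, limit read from the data; inconclusive = no rule stated though some were filed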;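 note: 0% = median of neutral control wells and 100% = median of positive control wells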
NIH3T3 tox 2 – NIH/3T3 (mouse) viability loss; inhibition, % at 24.9 µM; actives 56% (n = 5,600); shares compounds with T cruzi growth-1; NIH/3T3 viability, CellTiter-Glo ATP luminescence, 90 h; AID 651744;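 active = mean loss of cell viability signal at or above a set limit, and enough replicates individually reaching it; inconclusive = meets only the mean limit or only the replicate share; inactive = meets neither condition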;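 note: 0% = median of neutral control wells and 100% = median of positive control wells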
The depositor's hits bear a star. The list is not random: actives were taken first. Their share in the collection is about 6.7%.

For C[C@H]1CN([C@@H](C)CO)C(=O)Cc2cc(NC(=O)Cc3ccccc3)ccc2O[C@@H]1CN(C)CC1CCCCC1 the results were T cruzi growth-1 44, C diff growth -5 and Pf Dd2 growth -11.
C[C@H](CO)N1C[C@H](C)[C@@H](CN(C)Cc2ccc3c(c2)OCO3)Oc2ccc(NC(=O)CCCCCC(=O)Nc3ccccc3N)cc2CC1=O was read as T cruzi growth-1 101*, C diff growth -3, Pf Dd2 growth -55, T cruzi growth-2 109*, T cruzi growth-3 79, NIH3T3 tox -6 and NIH3T3 tox 2 0.
Screening COc1ccc2c3c([nH]c2c1)[C@@H](CO)N(C(=O)c1ccncc1)CC31CN(C(=O)c2ccncc2)C1 returned C diff growth -10 and Pf Dd2 growth -5.
Cc1noc(C)c1S(=O)(=O)N(C)C[C@H]1OCCCC[C@@H](C)Oc2ccc(NC(=O)Nc3ccc(F)cc3)cc2C(=O)N([C@H](C)CO)C[C@@H]1C was read as T cruzi growth-1 9, C diff growth -7 and Pf Dd2 growth -5.
Screening CC(C)C(=O)Nc1ccc2c(c1)C(=O)N(C)[C@H]1CC[C@@H](CC(=O)NCc3ccccc3)O[C@@H]1CO2 returned T cruzi growth-1 27, C diff growth 4 and Pf Dd2 growth 1.
O=C(Nc1ccc(Cl)cc1)N[C@@H]1CC[C@H](CCn2cc(-c3ccccc3F)nn2)O[C@@H]1CO was read as T cruzi growth-1 102*, C diff growth -12, Pf Dd2 growth -64, T cruzi growth-2 98*, T cruzi growth-3 53, NIH3T3 tox 4 and NIH3T3 tox 2 inconclusive.
`OC[C@@H]1[C@@H](c2ccccc2)C2(CN(CC3CCOCC3)C2)N1Cc1nccs1` gave C diff growth 3 and Pf Dd2 growth -37.
For C[C@@H]1CN([C@@H](C)CO)S(=O)(=O)c2ccc(C#Cc3ccccc3F)cc2O[C@@H]1CN(C)C(=O)Cc1ccccc1 the results were T cruzi growth-1 120*, C diff growth 2, Pf Dd2 growth -51, T cruzi growth-2 102*, T cruzi growth-3 99*, NIH3T3 tox 32 and NIH3T3 tox 2 78*.
C[C@H]1CCCCO[C@H](CN(C)S(=O)(=O)c2ccccc2)[C@@H](C)CN([C@@H](C)CO)C(=O)c2cc(NC(=O)Nc3ccc(C(F)(F)F)cc3)ccc2O1 was read as T cruzi growth-1 inconclusive, C diff growth 1, Pf Dd2 growth -68, T cruzi growth-2 109*, T cruzi growth-3 117*, NIH3T3 tox 7 and NIH3T3 tox 2 4.
COc1ccccc1-c1ccc2c(c1)O[C@H](CN(C)S(=O)(=O)c1ccc(F)cc1)[C@H](C)CN([C@@H](C)CO)S2(=O)=O was read as T cruzi growth-1 99*, C diff growth 4, Pf Dd2 growth -47, T cruzi growth-2 95*, T cruzi growth-3 85, NIH3T3 tox 21 and NIH3T3 tox 2 47*.
For C[C@H](CO)N1C[C@H](C)[C@@H](CN(C)Cc2ccc3c(c2)OCO3)Oc2ccc(NS(=O)(=O)c3ccc(Cl)cc3)cc2CC1=O the results were T cruzi growth-1 89, C diff growth 44 and Pf Dd2 growth -22.
`CCCC#Cc1cnc2c(c1)C(=O)N([C@H](C)CO)C[C@@H](C)[C@@H](CN(C)C(=O)Nc1cc(F)ccc1F)O2` gave T cruzi growth-1 14, C diff growth 4 and Pf Dd2 growth -54.
`C[C@H]1CN([C@@H](C)CO)C(=O)c2cccc(NC(=O)CCCCCC(=O)Nc3ccccc3N)c2O[C@H]1CN(C)Cc1ccncc1` gave C diff growth 2 and Pf Dd2 growth 23.
O=C(C[C@H]1CC[C@H](NS(=O)(=O)c2ccc(F)cc2)[C@@H](CO)O1)NC1CCC1 was read as T cruzi growth-1 -21, C diff growth 5 and Pf Dd2 growth 16.
`C[C@@H]1CN([C@@H](C)CO)C(=O)c2cc(-c3ccc(F)cc3)cnc2O[C@H]1CN(C)CC1CCCC1` gave T cruzi growth-1 -20, C diff growth 8 and Pf Dd2 growth -15.
`COCC(=O)Nc1ccc2c(c1)C(=O)N(C)[C@@H]1CC[C@@H](CC(=O)NC3CCCC3)O[C@@H]1CO2` gave T cruzi growth-1 5, C diff growth -4 and Pf Dd2 growth -3.
`C[C@@H]1CN([C@H](C)CO)C(=O)c2cc(-c3cccnc3)cnc2O[C@@H]1CN(C)C(=O)Cc1cccnc1` gave T cruzi growth-1 43, C diff growth 1 and Pf Dd2 growth -10.
`C[C@H](CO)N1C[C@H](C)[C@@H](CN(C)Cc2ccc3c(c2)OCO3)Oc2ccc(NC(=O)Nc3cccc4ccccc34)cc2CC1=O` gave T cruzi growth-1 109*, C diff growth 8, Pf Dd2 growth -29, T cruzi growth-2 101*, T cruzi growth-3 104*, NIH3T3 tox 41* and NIH3T3 tox 2 52*.
`COc1ccccc1-c1ccc([C@@H]2[C@H](CO)N3CCCCN(C(=O)NC4CCCC4)C[C@@H]23)cc1` gave T cruzi growth-1 54, C diff growth 23 and Pf Dd2 growth 13.
Screening COc1ccc2c3c([nH]c2c1)[C@H](CO)N(Cc1ccc(F)cc1)CC31CCN(C)CC1 returned C diff growth 6 and Pf Dd2 growth -75.
`COc1ccccc1C#Cc1ccc2c(c1)[C@@H]1[C@@H](CCN1C(=O)c1ccccc1)[C@@H](CO)N2` gave T cruzi growth-1 104*, C diff growth 74, Pf Dd2 growth -28, T cruzi growth-2 106*, T cruzi growth-3 90, NIH3T3 tox 16 and NIH3T3 tox 2 21.
COc1ccc(S(=O)(=O)Nc2ccc3c(c2)C(=O)N([C@@H](C)CO)C[C@H](C)[C@@H](CN(C)C(=O)Nc2cccc4ccccc24)OCCCC[C@H](C)O3)cc1 was read as T cruzi growth-1 69, C diff growth 3 and Pf Dd2 growth -78.
For COc1ccc(S(=O)(=O)N(C)C[C@@H]2OCCCC[C@@H](C)Oc3ccc(NS(=O)(=O)c4cn(C)cn4)cc3C(=O)N([C@H](C)CO)C[C@H]2C)cc1 the results were T cruzi growth-1 57 and Pf Dd2 growth -39.
COc1ccc(S(=O)(=O)Nc2ccc3c(c2)C(=O)N([C@H](C)CO)C[C@H](C)[C@H](CN(C)C(=O)Nc2ccc(C(F)(F)F)cc2)OCCCC[C@@H](C)O3)cc1 was read as T cruzi growth-1 108*, C diff growth 22, Pf Dd2 growth -41, T cruzi growth-2 104*, T cruzi growth-3 58, NIH3T3 tox 21 and NIH3T3 tox 2 inconclusive.
`Cc1cc(C(=O)Nc2ccc3c(c2)C(=O)N(C)[C@@H]2CC[C@H](CC(=O)NCc4ccc(-c5ccccc5)cc4)O[C@@H]2CO3)no1` gave T cruzi growth-1 103*, C diff growth -10, T cruzi growth-2 inconclusive, T cruzi growth-3 inconclusive, NIH3T3 tox 78* and NIH3T3 tox 2 75*.
For CCC(=O)N(C)C[C@H]1Oc2ncc(C#Cc3ccccc3)cc2C(=O)N([C@@H](C)CO)C[C@H]1C the results were T cruzi growth-1 30, C diff growth -1 and Pf Dd2 growth -1.
